The supplement of paper PMC10681739

How the values were obtained:
ETS1 [1] = target: T1, ETS1 (UniProt P14921); test: ETS1 binding intensity (PBM fluorescence), ETS1 alone (arbitrary fluorescence units); higher = stronger binding; settings: ETS1 concentration 1 nM; RUNX1 concentration 0 nM
T1 sequence: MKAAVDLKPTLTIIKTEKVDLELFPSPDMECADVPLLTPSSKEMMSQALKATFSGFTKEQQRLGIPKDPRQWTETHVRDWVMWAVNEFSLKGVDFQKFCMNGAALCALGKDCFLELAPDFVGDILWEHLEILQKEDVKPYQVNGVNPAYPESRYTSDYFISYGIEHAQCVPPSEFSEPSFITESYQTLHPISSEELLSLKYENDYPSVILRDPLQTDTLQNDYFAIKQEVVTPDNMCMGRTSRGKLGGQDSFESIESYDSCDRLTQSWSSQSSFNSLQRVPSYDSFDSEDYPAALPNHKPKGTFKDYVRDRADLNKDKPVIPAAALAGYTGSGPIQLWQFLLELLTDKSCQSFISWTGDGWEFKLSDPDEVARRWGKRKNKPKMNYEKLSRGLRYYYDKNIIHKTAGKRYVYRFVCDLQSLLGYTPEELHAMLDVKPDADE

RUNX1 [2] = target: RUNX1 (UniProt Q01196); test: RUNX1 binding intensity (PBM fluorescence), RUNX1 alone (arbitrary fluorescence units); higher = stronger binding; settings: RUNX1 concentration 2 nM; ETS1 concentration 0 nM
Protocol: (§1)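 Cooperative gcPBM on 36-bp genomic probes with neighbouring ETS1 and RUNX1 sites. Recombinant human RUNX1 (2 nM) was incubated alone or with ETS1 (25 nM) and detected with anti-RUNX1 antibody plus Alexa488 secondary. Values are medians over 4 replicate spots; the RUNX1+ETS1 data were normalised to the RUNX1-only data. The probes sit in constant array flanks that are not printed.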

ETS1 [3] = target: T1, ETS1; test: ETS1 binding intensity (PBM fluorescence) in presence of RUNX1, normalised to ETS1-only experiment (arbitrary fluorescence units); higher = stronger binding; settings: ETS1 concentration 1 nM; RUNX1 concentration 25 nM
RUNX1 [4] = target: RUNX1 (UniProt Q01196); test: RUNX1 binding intensity (PBM fluorescence) in presence of ETS1, normalised to RUNX1-only experiment (arbitrary fluorescence units); higher = stronger binding; settings: RUNX1 concentration 2 nM; ETS1 concentration 25 nM
Protocol: as §1
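Wherever RUNX1 binding intensity (PBM fluorescence) in presence of ETS1, normalised to RUNX1-only experiment is given: Full-length recombinant human ETS1 or RUNX1 bound to double-stranded 36-bp genomic probes on microarrays, detected by protein-specific primary antibody and Alexa488 secondary, spot fluorescence as median of four replicate spots.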
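Wherever RUNX1 binding intensity (PBM fluorescence), RUNX1 alone is given: Full-length recombinant human RUNX1 bound to double-stranded 36-bp genomic probes on a high-density microarray, scored as Alexa488 fluorescence per spot via anti-RUNX1 antibody, median of four replicate spots.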

Chain of RUNX1 (Q01196 whole entry): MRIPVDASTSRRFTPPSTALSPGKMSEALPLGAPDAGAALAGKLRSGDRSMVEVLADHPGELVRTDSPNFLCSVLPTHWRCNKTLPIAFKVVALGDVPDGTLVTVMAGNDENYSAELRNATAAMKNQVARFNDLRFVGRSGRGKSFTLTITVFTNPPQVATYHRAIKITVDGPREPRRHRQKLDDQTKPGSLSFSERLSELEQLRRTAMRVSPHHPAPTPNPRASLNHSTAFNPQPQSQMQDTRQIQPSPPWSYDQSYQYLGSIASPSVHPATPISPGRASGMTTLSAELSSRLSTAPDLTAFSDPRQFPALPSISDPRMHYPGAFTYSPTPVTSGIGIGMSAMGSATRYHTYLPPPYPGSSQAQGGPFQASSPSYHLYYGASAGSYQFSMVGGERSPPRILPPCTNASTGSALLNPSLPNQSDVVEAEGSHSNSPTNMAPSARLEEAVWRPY

Sequence	ETS1 binding intensity (ETS1 [1])	RUNX1 binding intensity (RUNX1 [2])	ETS1 binding intensity (ETS1 [3])	RUNX1 binding intensity (RUNX1 [4])
GTCTGCTTAAAAACAGGAAACCACATATCTCCACCC	3670	1600	10700	1990
CCCTGCCATTTCCTGCCCAATACCGCGTATGCAACT	1630	1780	1700	4240
AGCCCCTACCACTTCCCCCCACAGCAGTTCTGAGAT	720	1410	755	2250
CCACCGTCCCCGGAAATAACCGCGCCTGCCTCTCAA	1940	1330	3290	2090
TCTGGAGAAGCAGGATGTGGTTTGCAAGAGGCTTGC	4750	774	16700	4750
TGACATCCTCTGAGGCAGCAAGCTGCGGTGAAGTCT	400	704	561	1300
TTTCTGACTTCCTGTGTGCTTCAGAAACCTCAATGA	2020	830	2570	2110
GCACAGGCCGGAAGGAAAAGGGTTGTGGGGCTCATT	1290	814	1180	952
TATGTCTGACTTCCGCTCGTGGTTTCCATCTTAGCC	2870	895	5230	2850
GTGCTAAGTGAGGAAGTGCAGTTTACCGCACGGTGG	839	675	2410	935
GCAACAGCGATCCCCGGAAACCACAAGGCGAGATGT	1660	1680	5080	2790
GCCCTGACCCACATCCTGCCGCAGCCTGCTTGTCCT	979	1520	1350	7030
CACGGAGCCACTTCCGGCGGCTGTGGGCGCAAAACC	3620	752	4210	3120
AAGTGGAGAGCGGAAGTGAGCTGTGGGTGACTGCAG	6780	759	8400	1240
GGTTCGCGGCTTCCGGGACATTTGTACCGCAGGGGG	960	759	2330	1510
AAACAGGAAATCACAGCAGCGTTGCGGAGTGGAGCA	1100	754	1110	883
GAAGAGGGTGGAGAAGGAAGTGGTCACACCACTTGC	1140	675	2380	929
ACCCAGGAGGCGGAAGTTGTGGTGAGCCGAGATCGC	4020	862	11600	3150
CCAAGTGTAAAACGGAAGCTCAACCACGAATCTTAC	1510	800	2960	1100
TGGGGACAGGAAATGTTTACTGCCTGTGGCTTGCTG	3340	705	4240	981
CCAGCAAAGGAAGCTTGGTCAACCACAGCAGCCTGT	393	850	463	891

Sequence	ETS1 binding intensity (ETS1 [1])	RUNX1 binding intensity (RUNX1 [2])	ETS1 binding intensity (ETS1 [3])	RUNX1 binding intensity (RUNX1 [4])
TCGTGAAAAAGGAAGTGGATAAAGTGGTTACGGCAA	2040	792	3260	1460
TGGGCTTTGCAGGAAGCTGTGGTTCACCTACAGCCT	1160	692	2110	866
GTGGTCTCTGCCACTTCCTGTGGTGTAAACAGTCTC	2680	843	3730	2890
AGGCCCACCTGCTGCGGATGTGGTCTCTGTGTGTGC	2340	774	6240	1340
GGTGGCAACATCCTGGGGAGGGGAACCCACAGGGGA	364	835	452	1100
GGACTTCCTGAAGCCAGATCGGTTTACCACAGTCAG	413	634	599	1860
CTCCTTCCTGATCGGGCAGGAACTAACCACAGGAGG	1060	825	2480	1130
TCCGGAAGTCGGAGGAACACCCCAGCCGCCGCAGCC	1840	751	2010	988
AAACCCTGAGTAATCGGAAGTGGTTAGGAGTGAGAG	2190	816	6580	1310
TTGTCAGATGGCGAAGGAAACCGCGAAATTCGCCAT	608	1270	1270	1050
GCGGAGGCGGAAGTCGTGCTGCTGCTGACCACGGCT	2560	741	3170	1370
TGGAAGCGGCTTCCGGGGTGAATGCGGTTGGATCGT	1150	1030	3990	3030
TGGCTTTGCAGAAGGAAGCTGTGGTTTCTGGTCTTC	620	869	3340	1010
CTTAGTGTTTGAGGATGTGGGTTTTACAATCAGATC	845	769	2490	1310
TCTTGTTTCTTCCGTTACCGGAGCGCGGTCACGTGA	455	979	438	1570
CCTTGCTGCAGGATGCTCTAACCACAAGCCCAGGAG	528	2370	2720	5330
AGGGTTGGGGAGGATGTTGTGGTTATTATTGACATA	845	1570	4990	2840
GCCTGTGGAGTTGCAGGATGTGGTTGGCGAAAAGAA	2130	905	7880	1360
ACGTTTCGGGGTTTCCGGGCCAGCGGTTTCGGGCGC	702	937	1140	2050
GACTTCCTGTTGAAGATTGGCCTCTGCGGTACCACG	951	2700	2350	9740
CTGCGTTTCCTCTGAGTTTTGCATGTTGAGGTTGGA	462	877	382	1280

Sequence	ETS1 binding intensity (ETS1 [1])	RUNX1 binding intensity (RUNX1 [2])	ETS1 binding intensity (ETS1 [3])	RUNX1 binding intensity (RUNX1 [4])
CAGGCACACATCCGGGAGCGGCCTGCGCCGCAAGGC	608	773	661	1560
TGAGCACTGAGCACTTCCTGTGGCTTCTGAAGCTCC	1860	797	2040	1310
GCACTCGGATGTTGGCCGTAGTTGTGGTTATAGTTG	464	1010	1090	1110
TCCTCCCACGGGAAGTGCCGTAGGACCGCAGCCCGA	870	812	1170	1020
GGCTGGGGCGGTATCCTGTGGTCTTACTCTGGTGAC	445	1520	437	2620
GGGGAAAGGAAGAGGAAACCGCGAGTGCAAAGGCCC	679	1140	1580	2330
CCGGGAAGGCGGAAGCAGCAGAGACGCCGCAAGGCC	1320	823	1560	980
CTCTGAACTTCCTCTCTTTTAACCACAACTTACTAC	549	10500	1420	14100
CCTGACTTCCTCCTCCCCCTCCCGCCACAATTCCGC	1240	1620	1620	2880
TGCGCCGCGGAACCCGGAAGTGGTCACGGAGCTCGG	10600	766	23400	3970
AATGGGCTTGGTTTCCTGTGGGTTTGTAGCTTTGTA	519	899	685	2120
AACATCCTGTGTAAAGAGAATTGAATGTGGTTTTCT	559	821	1360	2600
GGAGCGCGCCGGAAACGCGCGGCTGCGGCCCGGGAG	4280	722	4330	1320
TTGGAAACAGACAGGAAGCCACAGGCAGTAAACATT	3300	753	3670	978
AGTCCTGCCCACTTCCTGCCGCAAGAGAAATCCACT	1930	1250	3260	9180
GTTCTCCTTCCTGTGCCGAGTGTGGTTTGCTATCAA	580	1250	622	2400
TTCAATCACAGGAAACAGACGTCACCCACAGACCTA	1090	794	2200	983
GAAGTCACTCAGGGAGGAAACCACAGGGCCGGTCCG	466	880	1270	863
GCCAGGAGGACTTCCGGGTGGGTGTGGTATCTGCGA	1320	780	2540	2300
ACCACGAGCCCAGGATGCGGTTTATGCGCTGTCGGG	699	2660	2890	4230
GTGCTCCTCGCTTCCTCCGCGGTCTTCCGAGCGGTC	465	1150	365	1370

Sequence	ETS1 binding intensity (ETS1 [1])	RUNX1 binding intensity (RUNX1 [2])	ETS1 binding intensity (ETS1 [3])	RUNX1 binding intensity (RUNX1 [4])
CACTGCGGAAGCAGTGTAGAGAGGTGGTTATCAGTG	707	784	680	921
CCTGCCTTCCGTCTTCCAGGCAGAACCACAGAGAGG	432	1180	481	1230
GCGCCCCGCTTCCGGGGCCGCCCTAAACCGCGGCCG	944	1520	2870	3790
TGAAACCCAGCAGGATGTGGGTTAACGGCAGGGGAG	2590	733	6440	2250
CATCAAGTATTTCCTCACGCAAGCAACCGCATCCAT	392	1180	634	1380
TCTTTAAAACCCGGAAGTTCCTGTGGTTCATACGCT	8500	978	16500	1940
GCATTGTGCTTCCGCTCGGGGAAAGACCGCTTACGG	789	851	911	1590
GTTGGGTGGGGAAGTGGATGGTGGTTTTGGCAGAGG	542	960	713	1210
CTCTTCCGCTCAGTCATCCTCAGAGGTGGTAAGACT	496	1080	387	2080
GCTGGGGCAGGAAGCTTCTAGGCCACAGACAGGACG	1190	711	1360	865
GTGCCCCGGACCTACGGATACCACACACAGACAGGC	470	928	460	869
TCCTTAATGGTTCCGGCGGCAGGGACCGCAGCGACG	460	824	526	914
CTGACAGTTACTTCCTGTCTTTGTGGGCGATTGTGA	3170	829	4620	2390
AAACCAGAGGAAGTGGATTCCAACCACAAACCTCAC	750	1080	4210	2100
CCCGTTCTCCGGAAGTGCGCGGGTTGGAGCTGAAGC	4390	760	5690	1600
CGATGCTTCCGGCCTCCTATTGGGTGGTTTCTTGGC	895	789	1050	2040
GGGAACTCACACCGGAAACCACAGAACCAAGAGTGG	7140	3800	16300	6540
AGGACACAGACAGGAAACCCGCAGGCTTTGTTTTTT	2580	859	5290	1470
